DT40 TDP1 CPT: qHTS for Inhibitors of human tyrosyl-DNA phosphodiesterase 1 (TDP1): qHTS in cells in presence of CPT. chicken DT40 Tdp1-/-;hTDP1 cells + 20 nM CPT, ATP luminescence, 48 h. Potency, µM (doses to about 46.2 µM), inactives show at the top dose activity change, negative = growth inhibition, most hits filed as inhibitors. actives 12% (n = 420,000); further: potency means the concentration at half of the fitted maximal effect; on the % scale 0 is the no-effect control and ±100 the full control effect; nearly all actives have a fitted effect of over 55% in size
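Cell growth measured by CellTiter-Glo luminescence after a minimum 48 h, 37 C compound exposure with 20 nM CPT in Tdp1-knockout DT40 cells stably expressing hTDP1, seeded 400/well; qHTS titration format.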
SW480 rerep: A quantitative high throughput screen for small molecules that induce DNA re-replication in SW480 colon adenocarcinoma cells. SW480 DNA re-replication, Hoechst DNA content imaging, 48 h. Potency, µM (titrated, usually from 46.1 µM), without a hit: at the top dose re-replication activation, actives largely listed as activators. actives 1.8% (n = 340,000). AID 624297, 2012; further: potency means the concentration at half of the fitted maximal effect; % of control where 0% means no effect; nearly all actives have a fitted effect of over 55% in size
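Hoechst fluorescence of nuclei (405 nm excitation, 500-530 nm emission) measured by plate-scanning imager after 48 hr compound exposure at 37 C; re-replication scored as increased number of nuclei with elevated intensity.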
Chronic BCR inh: qHTS Assay to Find Inhibitors of Chronic Active B-Cell Receptor Signaling. Potency, µM (titrated, usually from 46.1 µM), without a hit: at the top dose activity change, negative = inhibition, hits mostly inhibitors. actives 0.05% (n = 340,000). ABC-DLBCL IkBa-CBG/CBR reporter, luminescence ratio, 4 h; active means well fitted inhibition curve with a large enough effect in the signal ratio, with a control signal flat, not every such curve was filed as active; inconclusive means small, poorly fitted or top-dose-only effect, or effect the other way, or a change in a side signal; the % refers to the signal ratio;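 further: potency means the concentration at half of the fitted maximal effect; plate controls were basal doxycycline-induced cells for no effect and cells given 10 µM MG132 for full effect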
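Concentration-response series (up to 46 uM) were applied to TMD8 dual-reporter cells for 4 h at 37C with doxycycline. Green/red ratio, after filter-overlap correction, defined %Activity; red signal alone was normalised to basal cells and zero luminescence.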
DT40 TDP1 no CPT: qHTS for Inhibitors of human tyrosyl-DNA phosphodiesterase 1 (TDP1): qHTS in cells in absence of CPT. AID 686978, 2013. Potency, µM (doses to about 46.2 µM), for inactives: at the highest dose activity change, negative = growth inhibition, actives largely listed as inhibitors. actives 15% (n = 420,000). DT40 Tdp1-/- hTDP1 cells, no CPT, ATP luminescence, 48 h; further: potency means the concentration at half of the fitted maximal effect; on the % scale 0 is the no-effect control and ±100 the full control effect; nearly all actives have a fitted effect of over 55% in size
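Growth of hTDP1-complemented DT40 Tdp1-knockout cells is measured by ATP luminescence after at least 48 hr compound exposure at 37 °C, with DMSO substituting for the 20 nM CPT used in the parallel screen.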
MCF10A rereplic: A quantitative high throughput screen for small molecules that induce DNA re-replication in MCF 10a normal breast cells. MCF 10A DNA re-replication, Hoechst nuclear intensity, 48 h. Potency, µM (titrated, usually from 46.1 µM), for inactives: top-dose activity, positive = re-replication, most hits filed as activators. actives 2.9% (n = 350,000); further: potency means the concentration at half of the fitted maximal effect; % of control where 0% means no effect; nearly all actives have a fitted effect of over 50% in size
IL1B secr inh: qHTS for Inhibitors of Inflammasome Signaling: IL-1-beta AlphaLISA Primary Screen | THP-1 LPS/ATP IL-1B secretion, AlphaLISA, 16 h; active compounds read low | AID 743279, 2014 | activity change, % at 57.5 µM | actives 4.7% (n = 360,000); in the data active means activity change below about -50%; inconclusive means mostly about -30% to -49%; further: on the % scale 0 is the no-effect control and ±100 the full control effect
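THP-1 cells pretreated 1 hr with compounds (up to 57.5 uM final), then stimulated with LPS (250 ng/mL final) plus ATP (1.25 mM final); secreted IL-1B measured by AlphaLISA after 16 hr, decreased signal indicating inhibition.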
* marks the source's active call; other numbers are inactive results. The list is not random: actives were taken first. Their share in the collection is about 19%. Unless noted, the call rests on the fitted dose curve; in most records, active means well fitted curve in the direction sought with a large enough effect; inconclusive means small, poorly fitted or top-dose-only effect, or another doubt; inactive means no such curve, though single readings can be large; an effect the other way counts as inactive or inconclusive.

OCC[C@@H]1C[C@H](O)[C@@H](O)[C@]2(CCCO2)O1 was read as DT40 TDP1 CPT -1.1%, SW480 rerep -5.4%, DT40 TDP1 no CPT 5.6%, MCF10A rereplic 1.2% and IL1B secr inh 12.7.
Screening Cc1cccc(NC(=O)c2ccccc2NC(=O)c2ccccc2)n1 returned DT40 TDP1 CPT inconclusive, SW480 rerep inconclusive, Chronic BCR inh inconclusive, DT40 TDP1 no CPT 18.4µM*, MCF10A rereplic -0.6% and IL1B secr inh 15.7.
Screening CCN(CC)C(=O)Cn1cc(S(=O)(=O)CC(=O)NCc2ccc(F)cc2)c2ccccc21 returned DT40 TDP1 CPT -20.8%, SW480 rerep -26.0%, Chronic BCR inh 2.5%, DT40 TDP1 no CPT -6.7%, MCF10A rereplic -1.0% and IL1B secr inh inactive.
Screening COc1ccc(CCNC(=O)c2cc(=O)c3ccc(C)cc3o2)cc1OC returned DT40 TDP1 CPT inconclusive, SW480 rerep inconclusive, Chronic BCR inh 0.0%, DT40 TDP1 no CPT 20.6µM*, MCF10A rereplic 4.9% and IL1B secr inh 11.9.
`CCNC(=O)c1cnc2sc(N3CCCCCC3)nn2c1=O` gave DT40 TDP1 CPT -0.7% and DT40 TDP1 no CPT -12.0%.
`O=C(CC1NCCNC1=O)Nc1ccc(F)c(Cl)c1` (centres undefined) gave DT40 TDP1 CPT -7.2% and DT40 TDP1 no CPT -16.4%.
Screening COc1ccc(S(=O)(=O)N2CCN(C(=O)N3CCOCC3)C2C)cc1 (centres undefined) returned DT40 TDP1 CPT -7.0%, SW480 rerep -9.6%, Chronic BCR inh -0.8%, DT40 TDP1 no CPT -5.8%, MCF10A rereplic -6.9% and IL1B secr inh -15.9.
For c1ccc2c(c1)Nc1ccncc1S2 the results were DT40 TDP1 CPT -18.8%, SW480 rerep -4.7%, Chronic BCR inh inconclusive, DT40 TDP1 no CPT inconclusive, MCF10A rereplic 2.6% and IL1B secr inh -94.1*.
CN(C)CCCn1cc(C2=C(c3c[nH]c4ccccc34)C(=O)NC2=O)c2ccccc21 was read as DT40 TDP1 CPT -121.7% and DT40 TDP1 no CPT 23.7µM*.
For Cc1cc(C)nc(Nc2ccc(N3CCOCC3)cc2)n1 the results were DT40 TDP1 CPT -13.0%, SW480 rerep -4.9%, Chronic BCR inh 8.4%, DT40 TDP1 no CPT -10.8%, MCF10A rereplic -8.6% and IL1B secr inh -4.4.
For CN1CCCC2(CCN(S(=O)(=O)c3ccccc3)CC2)C1 the results were DT40 TDP1 CPT -5.9% and DT40 TDP1 no CPT 11.4%.
For CC(C)(C)c1ccc(OCC(=O)N/N=C/c2ccsc2)cc1 the results were DT40 TDP1 CPT -14.0%, SW480 rerep 1.3%, Chronic BCR inh inconclusive, DT40 TDP1 no CPT inconclusive, MCF10A rereplic 7.7% and IL1B secr inh -17.2.
`COc1ccc2nc3c(cc2c1)c(NC(=O)c1cccs1)nn3CC(C)C` gave DT40 TDP1 CPT inconclusive, SW480 rerep 15.5%, Chronic BCR inh inconclusive, DT40 TDP1 no CPT inconclusive, MCF10A rereplic inconclusive and IL1B secr inh -50.7*.
`Cc1noc(C)c1C(=O)N(C)C[C@@H]1OCc2ccccc2-c2c(n(C)c3ccccc23)C(=O)N([C@H](C)CO)C[C@H]1C` gave DT40 TDP1 CPT inconclusive, DT40 TDP1 no CPT 18.4µM* and IL1B secr inh 9.1.
